From PubChem BioAssay (Tox21)
Inconclusive results are not listed. Active and inactive are the calls of the source. Unless noted, calls come from the whole dose curve; as a rule, active = well fitted curve in the direction sought with a large enough effect in the repeat runs; inconclusive = weak or mixed curves; inactive = no such curve, though single readings can be large; an effect the other way counts as inactive or inconclusive.

Columns and labels:
[1] = qHTS assay for small molecules that induce genotoxicity in human embryonic kidney cells expressing luciferase-tagged ATAD5 (AID 651632); note: nearly all actives have a fitted effect of over 15% in size
Procedure, shortened: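 HEK293T cells carrying a luciferase reporter tagged to ATAD5 were exposed to compound or DMSO vehicle for 16 hr at 37C, 5% CO2. Amplite was added, and after 30 min at room temperature luciferase activity was read as a marker of ATAD5 induction.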

[2] = qHTS assay for small molecule agonists of the p53 signaling pathway - cell viability (AID 651633; calls by dose curve;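 note: p53RE-bla HCT reporter cells with a stable beta-lactamase p53 reporter; series mostly up to about 83 µM; nearly all actives have a fitted effect of over 30% in size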)
Procedure, shortened: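 p53RE-bla cells, seeded at 4,000 per well and rested 5 h at 37 C/5% CO2, received compounds in DMSO for 16 h at 37 C. CellTiter-Glo was then added, and luminescence was read after 30 min at room temperature to gauge cytotoxicity.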

[3] = qHTS assay for small molecules that induce genotoxicity in human embryonic kidney cells expressing luciferase-tagged ATAD5 - cell viability (AID 651634; calls by dose curve; note: nearly all actives have a fitted effect of over 25% in size)
Procedure, shortened: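 HEK293T cells expressing luciferase-tagged ATAD5 were exposed to compound or DMSO for 15.5 hr at 37C, 5% CO2. Viability was then read as live-cell protease activity by CellTiter-Fluor fluorescence after 30 min at 37C.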

[4] = qHTS assay for small molecule disruptors of the mitochondrial membrane potential - cell viability (AID 720634; calls by dose curve;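 note: human HepG2 liver cancer cells; series mostly up to about 83 µM; nearly all actives have a fitted effect of over 20% in size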)
Procedure, shortened: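 HepG2 cells seeded overnight at 37 C, then exposed to compound or DMSO for 1 hr at 37 C, 5% CO2. m-MPI dye added, then CellTiter-Glo for 30 min at room temperature; viability read as ATP luminescence.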

[5] = qHTS assay for small molecule disruptors of the mitochondrial membrane potential (AID 720635)
Procedure, shortened: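 HepG2 cells (2,000/well) attached overnight at 37C, then took compound for 1 hr at 37C, 5% CO2. Mito-MPS dye was added for 30 min; fluorescence was read at 490/535 nm (monomers) and 540/590 nm (aggregates).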

[6] = qHTS assay to test for compound auto fluorescence at 590 nm (red) in HepG2 cells (AID 720674)
Procedure, shortened: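 Intrinsic compound fluorescence in the red window (Ex/Em 540/590 nm) is measured in attached HepG2 cells exposed for 1 hr, DMSO vehicle as baseline, benchmarked to Rose Bengal sodium.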

[7] = qHTS assay to test for compound auto fluorescence at 535 nm (green) in HepG2 cells (AID 720675)
[8] = qHTS assay to test for compound auto fluorescence at 460 nm (blue) in HEK293 cells (AID 720678)
Procedure, shortened: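 Cells were seeded and left to adhere for 4-5 hr at 37C. Compounds were then pin-transferred. After an overnight incubation at 37C under 5% CO2, intrinsic fluorescence at 405/460 nm was measured and referenced to triamterene.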

[9] = qHTS assay to test for compound auto fluorescence at 590 nm (red) in HEK293 cells (AID 720679)
Procedure, shortened: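 Each well held 2,000 HEK293 cells in medium containing 10% dialyzed FBS. Following 4-5 hr attachment at 37C, 23 nL test compound or DMSO was added; plates sat overnight, and red fluorescence (540/590nm) was recorded.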

[10] = qHTS assay to test for compound auto fluorescence at 535 nm (green) in HEK293 cells (AID 720680)
[11] = qHTS assay to test for compound auto fluorescence at 460 nm (blue) in HEK293 cell free culture (AID 720681)
Procedure, shortened: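 Test compounds were pinned into cell-free culture medium (DMEM with 10% FBS) and fluorescence was read directly at Ex/Em 405/460 nm. Signals were expressed as fluorescence equivalents of triamterene, with DMSO vehicle as control.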

[12] = qHTS assay to test for compound auto fluorescence at 535 nm (green) in HEK293 cell free culture (AID 720682)
Procedure, shortened: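 No cells present: wells hold DMEM supplemented with 10% FBS, into which compound or vehicle is pinned. Green emission is then recorded (485 nm excitation, 535 nm emission) and scaled to fluorescein.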

[13] = qHTS assay to test for compound auto fluorescence at 590 nm (red) in HEK293 cell free culture (AID 720683)
Procedure, shortened: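 Tox21 10K library compounds were pinned into cell-free DMEM with 10% FBS and fluorescence was read at excitation 540 nm. Activity is expressed as Rose Bengal sodium equivalency.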

[14] = qHTS assay to test for compound auto fluorescence at 590 nm (red) in HepG2 cell free culture (AID 720684)
Procedure, shortened: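 Red fluorescence (540 nm excitation, 590 nm emission) was measured after compound transfer into cell-free MEM supplemented with 10% FBS. Values are equivalencies against Rose Bengal sodium.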

[15] = qHTS assay to test for compound auto fluorescence at 460 nm (blue) in HepG2 cell free culture (AID 720685)
Procedure, shortened: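 Compound (23 nL) or DMSO pinned into cell-free MEM with 10% FBS; blue fluorescence read at 405/460 nm excitation/emission, expressed as auto-fluorescence equivalency to triamterene.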

[16] = qHTS assay to test for compound auto fluorescence at 535 nm (green) in HepG2 cell free culture (AID 720686)
[17] = qHTS assay to test for compound auto fluorescence at 460 nm (blue) in HepG2 cells (AID 720687)
Procedure, shortened: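 Cells (2,000/well in MEM with 10% FBS) attached overnight at 37 C, then were exposed to compound or DMSO for 1 hr at 37 C, 5% CO2. Fluorescence read at Ex/Em 405/460 nm, expressed as triamterene-equivalent signal.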

[18] = target: Glucocorticoid receptor (Homo sapiens) (UniProt P04150); assay: qHTS assay to identify small molecule agonists of the glucocorticoid receptor (GR) signaling pathway (AID 720691; active = well fitted activation curve with a large enough effect in the signal ratio in the repeat runs, not every such curve was filed as active; the % refers to the signal ratio)
Procedure, shortened: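 GR-bla HeLa cells (beta-lactamase reporter under glucocorticoid response element) were plated 4 h at 37 C/5% CO2, given compounds in DMSO, and incubated 18 h at 37 C. LiveBLAzer B/G FRET substrate was added for 2 h at room temperature, then fluorescence intensity read.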

[19] = target: Glucocorticoid receptor (Homo sapiens) (UniProt P04150); assay: qHTS assay to identify small molecule antagonists of the glucocorticoid receptor (GR) signaling pathway (AID 720692; active = well fitted inhibition curve with a large enough effect in the signal ratio in the repeat runs, not every such curve was filed as active; the % refers to the signal ratio)
Procedure, shortened: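 GR-bla HeLa cells (beta-lactamase reporter under glucocorticoid response element) were pre-plated 4 h at 37 C, treated with compounds plus 5 nM dexamethasone (final) for 18 h, then read by LiveBLAzer B/G FRET fluorescence after 2 h.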

[20] = qHTS assay to identify small molecule antagonists of the glucocorticoid receptor (GR) signaling pathway - cell viability counter screen (AID 720693); note: nearly all actives have a fitted effect of over 55% in size
[21] = qHTS assay for identifying genotoxic compounds that show differential cytotoxicity against isogenic chicken DT40 cell lines with known DNA damage response pathways - wild type cell line (AID 743012); note: nearly all actives have a fitted effect of over 60% in size
Procedure, shortened: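 Parental DNA repair-proficient DT40 cells, 300 per well, were pre-incubated ~0.5 h at 37 C/5% CO2, pin-dosed with compounds in DMSO, then incubated 40 h. Viability was read as CellTiter-Glo luminescence after 30 min at room temperature.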

[22] = qHTS assay for identifying genotoxic compounds that show differential cytotoxicity against isogenic chicken DT40 cell lines with known DNA damage response pathways - Rev3 mutant cell line (AID 743014); note: nearly all actives have a fitted effect of over 55% in size
[23] = qHTS assay for identifying genotoxic compounds that show differential cytotoxicity against isogenic chicken DT40 cell lines with known DNA damage response pathways - Rad54/Ku70 mutant cell line (AID 743015); note: nearly all actives have a fitted effect of over 60% in size
[24] = qHTS assay to identify small molecule antagonists of the androgen receptor (AR) signaling pathway - cell viability counter screen (AID 743033; note: nearly all actives have a fitted effect of over 45% in size)
[25] = qHTS assay to identify small molecule antagonists of the thyroid receptor (TR) signaling pathway - cell viability counter screen (AID 743064); note: nearly all actives have a fitted effect of over 50% in size
Procedure, shortened: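 Rat GH3 pituitary tumor cells stably expressing two TR response elements driving luciferase were plated, rested 4 h, then dosed with library compounds and T3 (1 nM final). After 23.5 h at 37 °C, CellTiter-Fluor was added for 30 min and fluorescence recorded.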

[26] = qHTS assay to identify small molecule antagonists of the thyroid receptor (TR) signaling pathway (AID 743065); note: series mostly up to about 70 µM; nearly all actives have a fitted effect of over 55% in size
Procedure, shortened: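 GH3.TRE-Luc rat pituitary cells carrying two TR response elements driving luciferase were plated for 4 h, given compound plus 1 nM T3 (final), and incubated 23.5 h at 37 C. ONE-Glo luminescence measured reporter inhibition; CellTiter-Fluor fluorescence tracked cytotoxicity.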

[27] = test system: thyroid hormone receptor (rat, GH3 cells); assay: qHTS assay to identify small molecule agonists of the thyroid receptor (TR) signaling pathway (AID 743066; calls by dose curve)
[28] = target: Estrogen receptor (Homo sapiens) (UniProt P03372); assay: qHTS assay to identify small molecule antagonists of the estrogen receptor alpha (ER-alpha) signaling pathway (AID 743069; active = well fitted curve in the direction sought with a large enough effect in the signal ratio in the repeat runs, not every such curve was filed as active; the % refers to the signal ratio)
Procedure, shortened: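 HEK293 cells stably carrying an ER-alpha-UAS-bla beta-lactamase reporter were pre-cultured overnight in 2% charcoal-stripped FBS medium. Test compounds in DMSO were added together with 17beta-estradiol for 18 hr at 37C. Read-out was fluorescence after 2 hr with LiveBLAzer B/G FRET substrate at room temperature.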

[29] = target: Estrogen receptor (Homo sapiens) (UniProt P03372); assay: qHTS assay to identify small molecule agonists of the estrogen receptor alpha (ER-alpha) signaling pathway (AID 743075; calls by dose curve)
[30] = target: Estrogen receptor (Homo sapiens) (UniProt P03372); assay: qHTS assay to identify small molecule agonists of the estrogen receptor alpha (ER-alpha) signaling pathway using the BG1 cell line (AID 743079); note: nearly all actives have a fitted effect of over 20% in size
[31] = qHTS assay to identify small molecule antagonists of the estrogen receptor alpha (ER-alpha) signaling pathway using the BG1 cell line (AID 743080; calls by dose curve; note: series mostly up to about 70 µM; nearly all actives have a fitted effect of over 25% in size)
Procedure, shortened: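 Antagonist mode: compounds in DMSO were pinned onto BG1-Luc-4E2 cells alongside 17beta-estradiol agonist, incubated 21.5 h, and ERE-driven luciferase measured with ONE-Glo. Cytotoxicity was multiplexed using CellTiter-Fluor fluorescence.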

[32] = qHTS assay to identify small molecule antagonists of the estrogen receptor alpha (ER-alpha) signaling pathway using the BG1 cell line - cell viability counter screen (AID 743081);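 note: compound given together with 17beta-estradiol as the ER stimulus; series mostly up to about 70 µM; nearly all actives have a fitted effect of over 45% in size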
[33] = target: Aromatase (Homo sapiens) (UniProt P11511); assay: qHTS assay to identify aromatase inhibitors (AID 743083); note: series mostly up to about 70 µM; nearly all actives have a fitted effect of over 55% in size
[34] = qHTS assay to identify aromatase inhibitors - cell viability counter screen (AID 743084)
[35] = target: Aryl hydrocarbon receptor (Homo sapiens) (UniProt P35869); assay: qHTS assay to identify small molecule that activate the aryl hydrocarbon receptor (AhR) signaling pathway (AID 743085);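 note: HG2L7.5c1 human HepG2 liver cells with stably integrated DRE-driven firefly reporter; series mostly up to about 70 µM; nearly all actives have a fitted effect of over 15% in size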
Procedure, shortened: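 Compounds were tested in HepG2 hepatocellular carcinoma cells harbouring a stably integrated luciferase gene under control of 20 DREs. Increased reporter signal after 24 h treatment at 37C was taken as AhR activation.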

[36] = qHTS assay to identify small molecule that activate the aryl hydrocarbon receptor (AhR) signaling pathway - cell viability counter screen (AID 743086);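 note: HepG2 liver cells carrying the AhR DRE luciferase reporter; series mostly up to about 70 µM; nearly all actives have a fitted effect of over 45% in size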
Procedure, shortened: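 HepG2-AhR-luc (HG2L7.5c1) cells, 4000/well, were preincubated 5 h at 37C, exposed to compound in qHTS format for 24 hr at 37C, then given CellTiter-Fluor for 30 min; viability was read as fluorescence in the reporter wells.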

[37] = target: Peroxisome proliferator-activated receptor gamma (Homo sapiens) (UniProt P37231); assay: qHTS assay to identify small molecule agonists of the peroxisome proliferator-activated receptor gamma (PPARg) signaling pathway (AID 743094; active = well fitted activation curve with a large enough effect in the signal ratio in the repeat runs, not every such curve was filed as active; the % refers to the signal ratio)
Procedure, shortened: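 GeneBLAzer PPARg UAS-bla HEK293H cells carrying a stably integrated beta-lactamase reporter were pre-incubated 5 h at 37C, then exposed to compounds in DMSO for 17 h at 37C; LiveBLAzer B/G FRET substrate was added for 1 h at room temperature and fluorescence read.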

[38] = qHTS assay to identify small molecule antagonists of the estrogen related receptor (ERR) signaling pathway - cell viability counter screen (AID 1224818);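 note: series mostly up to about 46 µM; viability measured after 17.5 h of compound exposure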
Procedure, shortened: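 ERR reporter cells plated 6 h at 37 C/5% CO2, then compounds in DMSO pin-transferred and incubated 17.5 h at 37 C. Viability read as CellTiter-Fluor fluorescence after 30 min at 37 C.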

[39] = qHTS assay to identify small molecule antagonists of the estrogen related receptor (ERR) signaling pathway (AID 1224819;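 note: luminescence from an ERR-driven luciferase reporter measured with One-Glo reagent; series mostly up to about 46 µM; nearly all actives have a fitted effect of over 50% in size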)
Procedure, shortened: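 ERR reporter cells were plated at 2,000 cells/well and left 6 h at 37 C/5% CO2 before pin-tool transfer of compounds in DMSO. After 18 h at 37 C, One-Glo was added and luminescence was read 30 min later at room temperature.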

[40] = qHTS assay to identify small molecule agonists of the estrogen related receptor (ERR) signaling pathway (AID 1224820)
Procedure, shortened: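 Quantitative HTS of the LOPAC library used NTP ERR reporter cells treated 18 h at 37 C. Signal is luminescence after One-Glo addition and a 30 min room-temperature incubation.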

[41] = test system: estrogen-related receptor alpha (ERRalpha) with PGC-1alpha coactivator, human; assay: qHTS assay to identify small molecule antagonists of the estrogen related receptor signaling pathway with the pleiotropic PPARgamma coactivator (PGC) (AID 1224821; calls by dose curve;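 note: series mostly up to about 46 µM; lower luminescence signal means antagonism of PGC/ERR signalling; nearly all actives have a fitted effect of over 50% in size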)
Procedure, shortened: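 Quantitative HTS for antagonism: PGC/ERR cells received compounds after 6 h attachment and were incubated 18 h at 37 C, with luminescence (One-Glo) as the endpoint.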

[42] = qHTS assay to identify small molecule antagonists of the estrogen related receptor signaling pathway with the pleiotropic PPARgamma coactivator (PGC) cell viability counter screen (AID 1224822; note: series mostly up to about 46 µM)
Procedure, shortened: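 PGC/ERR cells were seeded at 2,000 cells/well, rested 6 h at 37 C/5% CO2, then given compounds in DMSO by pin tool and incubated 17.5 h at 37 C. Viability came from CellTiter-Fluor fluorescence after 30 min.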

[43] = qHTS assay to identify small molecule agonists of the estrogen related receptor signaling pathway with the pleiotropic PPARgamma coactivator (PGC) (AID 1224823)
Procedure, shortened: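 Cell-based luciferase assay in the NTP-supplied PGC/ERR line, 2,000 cells/well; 18 h compound exposure at 37 C, luminescence after One-Glo.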

[44] = qHTS assay to identify small molecule phospholipidosis (PLD) inducers (AID 1259344; active = well fitted curve in the direction sought with a large enough effect; an effect the other way counts as inactive or inconclusive)
Procedure, shortened: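 HepG2 cells on collagen I, attached 4 h at 37 C, were co-treated with compound and LipidTOX Red dye for 24 h at 37 C, then fixed with paraformaldehyde plus Hoechst 33342 and imaged by high-content microscopy for phospholipid accumulation.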

[45] = target: Nuclear receptor subfamily 1 group I member 2 (Homo sapiens) (UniProt O75469); assay: CYP3A4 induction through human pregnane X receptor (PXR) by small molecules, qHTS assay (AID 1346984); note: nearly all actives have a fitted effect of over 40% in size
Procedure, shortened: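 DPX-2 cells (HepG2 co-transfected with PXR and CYP3A4 promoter-luciferase) treated with compounds 24 h at 37C; luciferin-IPA CYP3A4 substrate 3uM final added for 3 h, then One-Glo; luminescence read. qHTS format.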

[46] = target: Nuclear receptor subfamily 1 group I member 2 (Homo sapiens) (UniProt O75469); assay: Human pregnane X receptor (PXR) activation by small molecules, qHTS assay (AID 1346985); note: nearly all actives have a fitted effect of over 40% in size
Procedure, shortened: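 DPX-2 cells (HepG2 co-transfected with a PXR response element and a CYP3A4-promoter luciferase construct) were seeded at 2,000 per well, rested 5 hr at 37C, then exposed to DMSO-dissolved compounds for 24 hr. Activation was read as luciferase luminescence.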

Measured: Potency

Chain of Estrogen receptor (Homo sapiens) (P03372 whole entry, looked up): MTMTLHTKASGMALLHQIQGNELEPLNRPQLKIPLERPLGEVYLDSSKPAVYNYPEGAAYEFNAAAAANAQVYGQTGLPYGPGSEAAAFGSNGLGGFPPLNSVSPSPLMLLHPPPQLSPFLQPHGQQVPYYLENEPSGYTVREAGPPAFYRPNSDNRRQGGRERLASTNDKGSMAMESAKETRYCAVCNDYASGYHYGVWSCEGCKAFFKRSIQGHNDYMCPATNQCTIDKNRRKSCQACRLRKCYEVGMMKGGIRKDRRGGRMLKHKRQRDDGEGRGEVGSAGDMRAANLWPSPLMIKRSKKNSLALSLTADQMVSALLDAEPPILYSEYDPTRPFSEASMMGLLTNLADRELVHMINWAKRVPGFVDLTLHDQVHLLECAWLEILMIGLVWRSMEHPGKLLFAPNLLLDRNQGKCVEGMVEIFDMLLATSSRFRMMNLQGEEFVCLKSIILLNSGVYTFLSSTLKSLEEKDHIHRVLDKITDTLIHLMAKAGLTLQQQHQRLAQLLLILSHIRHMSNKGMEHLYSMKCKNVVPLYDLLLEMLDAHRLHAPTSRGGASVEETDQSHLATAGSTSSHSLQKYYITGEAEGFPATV
Chain of Glucocorticoid receptor (Homo sapiens) (P04150 whole entry, looked up): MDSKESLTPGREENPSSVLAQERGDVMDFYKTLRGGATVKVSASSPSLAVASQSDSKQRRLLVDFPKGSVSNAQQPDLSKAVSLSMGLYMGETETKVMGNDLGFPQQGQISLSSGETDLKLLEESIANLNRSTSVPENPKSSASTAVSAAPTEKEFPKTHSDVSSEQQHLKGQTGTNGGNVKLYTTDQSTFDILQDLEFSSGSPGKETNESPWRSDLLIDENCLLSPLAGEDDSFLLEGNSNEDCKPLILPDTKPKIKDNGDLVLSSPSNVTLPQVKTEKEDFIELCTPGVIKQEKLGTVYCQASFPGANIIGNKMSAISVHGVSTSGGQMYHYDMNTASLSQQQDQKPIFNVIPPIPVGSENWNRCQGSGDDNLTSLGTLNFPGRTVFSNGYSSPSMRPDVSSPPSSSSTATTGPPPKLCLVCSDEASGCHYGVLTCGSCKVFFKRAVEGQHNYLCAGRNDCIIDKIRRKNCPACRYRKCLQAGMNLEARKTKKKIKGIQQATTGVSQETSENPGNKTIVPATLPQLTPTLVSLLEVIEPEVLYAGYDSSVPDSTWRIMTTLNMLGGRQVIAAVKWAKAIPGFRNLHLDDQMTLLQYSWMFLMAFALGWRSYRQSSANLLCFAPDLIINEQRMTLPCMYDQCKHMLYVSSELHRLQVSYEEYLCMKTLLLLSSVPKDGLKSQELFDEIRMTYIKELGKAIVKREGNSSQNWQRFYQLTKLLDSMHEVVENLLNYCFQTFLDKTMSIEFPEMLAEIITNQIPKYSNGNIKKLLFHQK
Chain of Aromatase (Homo sapiens) (P11511 whole entry, looked up): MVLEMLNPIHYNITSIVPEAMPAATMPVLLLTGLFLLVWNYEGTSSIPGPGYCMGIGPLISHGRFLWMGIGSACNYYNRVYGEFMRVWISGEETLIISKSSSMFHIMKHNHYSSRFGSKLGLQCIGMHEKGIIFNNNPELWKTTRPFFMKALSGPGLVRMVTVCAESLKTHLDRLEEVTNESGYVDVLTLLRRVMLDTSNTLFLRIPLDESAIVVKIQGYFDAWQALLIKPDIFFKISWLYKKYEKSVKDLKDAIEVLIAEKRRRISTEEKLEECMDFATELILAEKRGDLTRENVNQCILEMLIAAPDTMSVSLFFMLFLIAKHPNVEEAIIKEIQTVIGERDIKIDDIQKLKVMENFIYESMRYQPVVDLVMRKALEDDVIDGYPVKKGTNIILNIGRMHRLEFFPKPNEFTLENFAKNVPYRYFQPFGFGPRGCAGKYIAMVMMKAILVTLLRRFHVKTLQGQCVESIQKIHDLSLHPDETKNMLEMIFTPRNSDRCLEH
Chain of Peroxisome proliferator-activated receptor gamma (Homo sapiens) (P37231 whole entry, looked up): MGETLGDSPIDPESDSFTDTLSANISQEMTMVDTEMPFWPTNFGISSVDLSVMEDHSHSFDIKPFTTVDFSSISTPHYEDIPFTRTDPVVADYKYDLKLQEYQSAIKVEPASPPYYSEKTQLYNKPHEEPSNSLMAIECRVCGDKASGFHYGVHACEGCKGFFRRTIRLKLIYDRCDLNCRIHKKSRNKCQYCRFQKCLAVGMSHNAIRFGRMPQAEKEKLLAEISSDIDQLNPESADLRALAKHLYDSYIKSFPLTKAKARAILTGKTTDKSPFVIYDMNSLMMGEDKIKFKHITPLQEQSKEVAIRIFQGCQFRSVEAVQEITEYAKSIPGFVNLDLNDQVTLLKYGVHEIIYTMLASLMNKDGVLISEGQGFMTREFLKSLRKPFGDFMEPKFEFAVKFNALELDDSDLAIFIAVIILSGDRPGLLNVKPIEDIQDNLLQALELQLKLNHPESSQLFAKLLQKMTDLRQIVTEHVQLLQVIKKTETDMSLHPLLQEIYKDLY
Chain of Aryl hydrocarbon receptor (Homo sapiens) (P35869 whole entry, looked up): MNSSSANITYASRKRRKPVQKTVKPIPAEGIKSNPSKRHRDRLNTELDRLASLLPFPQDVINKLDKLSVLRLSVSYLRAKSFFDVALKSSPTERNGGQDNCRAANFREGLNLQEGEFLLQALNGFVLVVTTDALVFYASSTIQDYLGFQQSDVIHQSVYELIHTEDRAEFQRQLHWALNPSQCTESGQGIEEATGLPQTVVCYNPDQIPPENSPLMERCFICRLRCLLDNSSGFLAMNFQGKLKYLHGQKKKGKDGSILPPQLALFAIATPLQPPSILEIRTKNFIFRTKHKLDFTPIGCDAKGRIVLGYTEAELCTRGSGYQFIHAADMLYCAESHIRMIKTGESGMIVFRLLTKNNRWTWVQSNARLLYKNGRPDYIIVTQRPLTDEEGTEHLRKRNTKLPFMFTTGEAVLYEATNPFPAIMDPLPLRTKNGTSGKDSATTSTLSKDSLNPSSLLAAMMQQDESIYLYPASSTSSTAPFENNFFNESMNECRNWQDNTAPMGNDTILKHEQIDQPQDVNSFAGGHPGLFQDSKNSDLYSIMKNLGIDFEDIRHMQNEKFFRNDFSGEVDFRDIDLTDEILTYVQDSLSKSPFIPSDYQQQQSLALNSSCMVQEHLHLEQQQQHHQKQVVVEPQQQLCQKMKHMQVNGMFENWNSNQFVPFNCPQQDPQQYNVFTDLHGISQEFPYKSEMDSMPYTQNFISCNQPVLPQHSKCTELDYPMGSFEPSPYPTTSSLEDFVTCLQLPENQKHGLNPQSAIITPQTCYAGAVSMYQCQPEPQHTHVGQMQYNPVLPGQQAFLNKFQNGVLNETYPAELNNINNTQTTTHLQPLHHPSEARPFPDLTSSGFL

CCCN1CCC[C@H](c2cccc(O)c2)C1
inactive: all assays above

c1ccc2sc(C3(N4CCCCC4)CCCCC3)cc2c1
inactive: [38] | [39] | [40] | [41] | [43]
